# Most compounds without a hit are left out; they make up all but 3.4% or so of the library.
# p53ts 39C kill – kills p53ts cells at the nonpermissive temperature; AID 902; H1299-p53A138V viability at 39C, ATP luminescence, 24 h; Potency, µM (doses to about 46.1 µM), for inactives: at the top dose activity change, negative = cell killing, actives largely listed as cytotoxic; 130,000 tested, 1.5% active; also: % is scaled to controls: 0 for no effect and ±100 for the full control effect; nearly all actives have a fitted effect of over 55% in size
# Peg3 imprint – genomic imprint erasure induction. mouse ES Peg3-LacZ reporter, beta-gal luminescence, 40 h. Potency, µM (series often up to 60.7 µM), without a hit: top-dose activity change, positive = activation, usual class: activators. 110,000 tested, 0.02% active. AID 1948
#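 Readout: BetaGlo luminescence (5 min, room temp) for LacZ from the normally silent maternal Peg3 allele in female Peg3LacZ-Neo ES cells. Cells 300/well, 40 h, 37C, 5% CO2. Data normalized per plate to negative controls.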
# Tau fil binding – binds recombinant human tau filaments. P10636. recombinant tau filaments, thioflavin S fluorescence, 15 h; filaments grown with octadecylsulfate alongside compound. Potency, µM (series often up to 57.1 µM), for the others: at the highest dose activity change, negative = inhibition. 71,000 tested, 2% active;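 also: % is scaled to controls: 0 for no effect and ±100 for the full control effect; actives lower thioflavin S fluorescence by blocking filaments or displacing dye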
#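 ThS-based fibril read: tau 1 uM final, inducer ODS 30 uM final, 37 C for 15 h, ex 450/em 510 nm.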
# p53ts 32C kill – p53ts cell cytotoxicity, permissive temperature; 130,000 tested, 0.93% active; Potency, µM (doses to about 46.1 µM), for inactives: top-dose activity change, negative = cytotoxicity, most hits filed as cytotoxic; H1299-p53A138V at 32C, ATP luminescence viability, 24 h;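 also: 0% = DMSO and -100% = full killing by reference compound; nearly all actives have a fitted effect of over 55% in size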
#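 Cells: H1299 p53ts (A138V), 600/well, pre-incubated 16–30 h at 37C. Cpd up to 46 uM, 24 h, 32C. Readout: ATPlite luminescence, 20 min RT. Normalization: DMSO vs tamoxifen 100 uM. AC50 by Hill equation.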
# FLuc inh – blocks Photinus pyralis firefly luciferase activity; Potency, µM (highest dose often 57.1 µM), for inactives: at the highest dose activity change, negative = inhibition, most hits filed as inhibitors; purified firefly luciferase, luminescence, 8 min; 72,000 tested, 2.2% active; P08659; also: % is scaled to controls: 0 for no effect and ±100 for the full control effect; nearly all actives have a fitted effect of over 40% in size
# Target sequence (P08659 whole entry, looked up): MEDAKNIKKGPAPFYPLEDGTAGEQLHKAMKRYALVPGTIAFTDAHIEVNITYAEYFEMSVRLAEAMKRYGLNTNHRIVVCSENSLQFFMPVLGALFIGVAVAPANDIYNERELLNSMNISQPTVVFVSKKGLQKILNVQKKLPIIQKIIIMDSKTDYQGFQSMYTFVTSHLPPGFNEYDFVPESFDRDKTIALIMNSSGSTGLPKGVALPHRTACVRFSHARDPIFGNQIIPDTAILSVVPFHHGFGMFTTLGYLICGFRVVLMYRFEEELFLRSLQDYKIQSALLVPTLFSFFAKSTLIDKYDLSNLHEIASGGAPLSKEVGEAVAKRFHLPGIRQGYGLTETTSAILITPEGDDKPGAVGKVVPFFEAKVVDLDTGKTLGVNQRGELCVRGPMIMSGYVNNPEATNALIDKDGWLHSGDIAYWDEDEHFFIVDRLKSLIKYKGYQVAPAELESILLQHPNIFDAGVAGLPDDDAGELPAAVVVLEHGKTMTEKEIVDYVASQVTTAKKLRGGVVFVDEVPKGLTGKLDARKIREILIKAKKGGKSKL
#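 Luminescence read-out after 8 min at room temperature; enzyme reaction used luciferin plus 10 uM ATP (linear range) in imidazole buffer pH 7.2 with KCl, MgCl2, Tween 20 and BSA. Each sample was run as a titration.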
# Numbers without * were called inactive; i = inactive; ? = inconclusive; . = no result given; ! = repeats disagree; [ ] = remark or other dose. Calls follow the shape of the dose curve; as a rule, active = well fitted curve in the direction sought with a large enough effect; inconclusive = small, poorly fitted or top-dose-only effect, or another doubt; inactive = no such curve, though single readings can be large; an effect the other way counts as inactive or inconclusive. Potency is read from the fitted curve at half-maximal effect.
SMILES,p53ts 39C kill,Peg3 imprint,Tau fil binding,p53ts 32C kill,FLuc inh
O=C(CCCN1CCC2(CC1)C(=O)N(CCc1ccc(N=C=S)cc1)CN2c1ccccc1)c1ccc(F)cc1,.,.,374%,.,2%
CCOc1ccc(Br)c(C2(O)CC(C)N(C)CC2C)c1 (stereo not given),-30%,-79%,9%,?,25µM*
Cc1ccc2oc(-c3ccccc3)cc(=O)c2c1,?,-54%,.,?,.
CN(C)c1ccc(N)cc1,32µM*,-17%,13µM*,-2%[1.84 µM],.
N=C(N)c1c(O)n(C2CCCCC2)c(=O)n(C2CCCCC2)c1=O,-20%,-35%,16µM*,-22%,0%
O=S(=O)(NCCO)c1cc[c]([Sb](=[O])([OH])[OH])cc1,17%[9.22 µM],.,-3%[11.4 µM],14%[9.22 µM],-1%[11.4 µM]
COc1cc2[nH]c(=O)n(CCCCCC(=O)N3CCN(c4cccc(C(F)(F)F)c4)CC3)c(=O)c2cc1OC,13µM*,-8%[10.9 µM],.,?,.
COc1cccc(-c2cc(C(=O)Nc3cnn(Cc4ccc(Cl)cc4Cl)c3)no2)c1,10µM*,-7%[10.9 µM],.,?,.
Cc1cc[c]([Sb]2[O][C@H]([C@H](O)[C@H](O)C(=O)O)[C@@H](CO)[O]2)cc1,-8%[9.22 µM],.,4%[11.4 µM],3%[9.22 µM],3%[11.4 µM]
OC[C@H]1CCCN2CCCC[C@@H]12,.,.,?,.,-1%[11.4 µM]
CCN1C[C@@]2(COC)[C@H](O)C[C@H](OC)[C@@]34[C@@H]5C[C@@]6(O)[C@H](OC(=O)c7ccccc7)[C@H]5[C@@](OC(C)=O)([C@H]([C@@H](OC)[C@H]23)[C@H]14)[C@H](O)[C@@H]6OC,.,.,-6%,.,2%[11.4 µM]
CC1=CC(=O)c2c(O)cccc2C1=O,10µM*,-36%,.,6.3µM*,.
COc1ccc(OCC(=O)N2CCN(Cc3cc(=O)n4nc(-c5ccc(OC)cc5)sc4n3)CC2)cc1,8%,7%[10.9 µM],.,-7%,.
C/C=C(\C)C(=O)O[C@@H]1C(C)=C2[C@H]([C@@H]1OC(=O)CCCCCCC)[C@@](C)(OC(C)=O)C[C@@H](OC(=O)CCC)[C@@]1(O)[C@H]2OC(=O)[C@]1(C)O,13µM*,.,-18%,25µM*,0%
CN1CCN(C(=O)COc2ccc(-c3nc4ccccc4s3)cc2)CC1,0.79µM*,-20%,39%,1µM*,0.79µM*
Cc1cc(N2CCOCC2)nc2ccc(NC(=O)CCC(=O)N3CCC4(CC3)OCCO4)cc12,-27%,25%,-5%,-29%,13µM*
CC1CCCCN1CC(=O)c1ccc2cc[nH]c2c1 (stereo not given),-17%,-10%,25µM*,-16%,-9%
C[C@@]12CCC[C@](C)(C(=O)O)[C@@H]1CCc1ccc(O)cc12,.,.,?,.,1%[11.4 µM]
N#Cc1cc2c(nc1SCC(=O)Nc1ccc(F)c(Cl)c1)C1CCN2CC1,1%,-7%[10.9 µM],.,-4%,.
CN[C@H]1[C@H]2[C@H]3CCN2C[C@@H]1O3,.,.,?,.,1%[11.4 µM]
CC(C)[C@@]1(NC(=O)[C@@H]2C[C@H]3c4cccc5[nH]cc(c45)C[C@@H]3N(C)C2)O[C@@]2(O)[C@H]3CCCN3C(=O)[C@@H](Cc3ccccc3)N2C1=O,.,.,226%,.,2%[11.4 µM]
NNC(=O)c1ccc(O)cc1,-10%,-2%,7%,-23%,13µM*
O=C(CN1CCCCC1)c1cccc(Br)c1,-7%,.,.,.,.
N[C@H](Cn1cc(I)c(=O)[nH]c1=O)C(=O)O,.,.,-2%,.,1%
Cn1ncnc2c(=O)n(C)c(=O)nc1-2,5µM*,-34%,12%,0.79µM*,0%
SMILES,p53ts 39C kill,Peg3 imprint,Tau fil binding,p53ts 32C kill,FLuc inh
COC(=O)C[C@]1(C(=O)OC)CN(C#N)N(c2ccc(Cl)cc2)C12c1ccccc1-c1ccccc12,?,.,.,6.3µM*,.
Nc1ccccc1C(=O)O,-5%,1%,-4%,-1%[1.84 µM],.
CN1CCN(c2ccc(NC(=O)C(C)(C)C)cc2)CC1,-1%,-13%,4%,-4%,-4%
C[C@@H](Cc1ccccc1)NCCC(c1ccccc1)c1ccccc1,13µM*,6%[16.8 µM],?,0%[20.6 µM],12%[25.5 µM]
O=c1c(O)c(-c2ccc(O)c(O)c2)oc2cc(O)cc(O)c12,33%,?,32µM*!,33%,0%
Oc1c(Cl)cc(Cl)cc1Cl,.,-2%,-2%,.,.
CC(C)C[C@H]1C(=O)N2CCC[C@@H]2[C@]2(O)O[C@](NC(=O)[C@H]3C=C4c5cccc6[nH]cc(c56)C[C@H]4N(C)C3)(C(C)C)C(=O)N12,.,.,i,.,-4%[11.4 µM]
Cc1oc(-c2ccc(Cl)cc2)nc1CN1CCC(C(=O)NCCCN2CCN(c3cccc(Cl)c3)CC2)CC1,?,-14%[10.9 µM],.,?,.
Cc1ccc(C2(O)CC(C)N(C)CC2C)cc1 (stereo not given),5%,-13%,5%,-1%,5%
CN1CCN(c2ccc([N+](=O)[O-])c3[nH]o[n+](=O)c23)CC1,-21%[9.22 µM],.,94%[11.4 µM],?,-10%[11.4 µM]
Nc1nc2c(ncn2[C@@H]2O[C@H](CO)[C@@H](O)[C@@H]2O)c(=[SH+])[nH]1.O=[N+]([O-])c1ccc(O)[c]([Hg])c1,.,8%[10.9 µM],.,.,.
Cc1nnc(NC(=O)c2cccn(Cc3cccc(Cl)c3)c2=O)s1,2%,-19%[10.9 µM],.,-2%,.
Cc1ccc(Cl)cc1N1CCN(C(=O)C2CCN(Cc3nc(-c4ccc(Cl)cc4)oc3C)CC2)CC1,13µM*,-15%[10.9 µM],.,4%,.
Cc1ccc2oc(-c3ccc(Cl)cc3)c(O)c(=O)c2c1,?,-12%[10.9 µM],.,-18%,.
C[C@@H]1CC[C@@]2(OC1)O[C@H]1[C@@H](O)[C@H]3[C@@H]4CC[C@H]5C[C@@H](O[C@@H]6O[C@H](CO)[C@H](O[C@@H]7O[C@H](CO)[C@@H](O)[C@H](O[C@@H]8OC[C@@H](O)[C@H](O)[C@H]8O)[C@H]7O[C@@H]7O[C@H](CO)[C@@H](O)[C@H](O[C@@H]8O[C@H](CO)[C@@H](O)[C@H](O)[C@H]8O)[C@H]7O)[C@H](O)[C@H]6O)[C@H](O)C[C@]5(C)[C@H]4CC[C@]3(C)[C@H]1[C@@H]2C,13µM*,-27%,78%,3%[1.84 µM],.
COc1ccc(-c2cc(=O)c3cc(OCC(=O)OC(C)C)ccc3o2)cc1,3.2µM*,-19%[10.9 µM],.,3.2µM*,.
Cc1onc(-c2ccccc2Cl)c1C(=O)OCC(=O)c1ccc2c(c1)OCCO2,-7%,-22%,1%,11%,16µM*
CC(=O)OC1C[C@@]2(C)C(c3ccoc3)C[C@H]3O[C@@]32[C@@]2(C)C(=O)C(O)=C3C(C)(C)C(=O)C=C[C@]3(C)C12 (stereo not given in full),?,-30%,.,1.6µM*,.
NCCCNCCCCNCCCNC(=O)Cc1ccc(O)cc1,.,-5%[10.9 µM],.,.,.
[O-]/[N+](=C/c1cccnc1)c1ccc(Br)cc1,-10%,-23%,-12%[11.4 µM],-24%,10µM*
COc1cc2c(cc1OC)-c1c(OC)c(OC)c(CO)c3c1[C@H](C2)N(C)CC3,.,.,?,.,1%[11.4 µM]
CN1CCN(c2ccc(N)c(N3CCN(C)CC3)c2)CC1,0%,-4%,20µM*,-8%,-7%
CN1CCc2cc3c(cc2[C@@H]1[C@H]1OC(=O)c2c1ccc1c2OCO1)OCO3,.,.,?,.,-2%[11.4 µM]
COc1ccc(C[C@@H]2NC[C@H](O)[C@H]2OC(C)=O)cc1,.,.,?,.,1%[11.4 µM]
O=C1C(Cl)=C(Cl)C(=O)C(Cl)=C1Cl,?,-50%,3%,5µM*,.
